These results are taken from PubChem BioAssay (NCATS).

SMILES strings stand for the structures. “And” between values parts separate entries of the source, which are not always exact repeats. Equal entries are not always repeated. Inconclusive results are not listed. A call without a number means that no potency is given here. The source made the active and inactive calls. The call rests on the fitted dose curve; in most records, active means well fitted curve in the direction sought with a large enough effect; inconclusive means small, poorly fitted or top-dose-only effect, or another doubt; inactive means no such curve, though single readings can be large; an effect the other way counts as inactive or inconclusive. Where a SMILES comes first, the peptide text is derived from it. [ ]: non-standard residue; d: D form. pGlu = O=C1CC[C@@H](C(=O)O)N1; Thz = O=C(O)[C@@H]1CSCN1

One test in a line: qHTS assay to identify small molecule inhibitors of chordoma cells - UCH-2 (AID 1259356). The settings on record: UCH-2 chordoma viability, CellTiter-Glo ATP luminescence, 48 h; series mostly up to 46.1 µM. In general terms: Quantitative high-throughput screening tests each substance at several concentrations.
Take `O=C(O)c1ccccc1Nc1cccc(C(F)(F)F)c1`: the Potency result was “inactive”.

On to `Nc1ccc(O)c(C(=O)O)c1`, for which the Potency result was “inactive”.

In the case of `COc1cc2c3cc1Oc1cc(ccc1O)C[C@@H]1c4c(cc(OC)c(O)c4Oc4ccc(cc4)C[C@@H]3N(C)CC2)CC[N+]1(C)C`, the Potency entry is “inactive”.

Consider `Cc1ccc(O)c(-n2nc3ccccc3n2)c1`, for which the Potency result is “inactive”.

`COC(=O)[C@H]1[C@H]2C[C@@H]3c4[nH]c5cc(OC)ccc5c4CCN3C[C@H]2C[C@@H](OC(=O)/C=C/c2cc(OC)c(OC)c(OC)c2)[C@@H]1OC`: the Potency result was “inactive”.

`N=c1ccn2c(n1)O[C@H]1[C@H](O)[C@@H](CO)O[C@H]12`: the Potency result is “inactive”.

As for `O=C(O)COc1ccc(C(=O)c2cccs2)c(Cl)c1Cl`, the Potency entry was “inactive”.

Take `CCC1C(=O)OCC1Cc1cncn1C` (configuration not stated): the Potency entry was “inactive”.

Turning to `C=CC(N)CCC(=O)O` (configuration not stated), the Potency entry is “inactive”.

In the case of `CN(C)CCn1nnnc1SCC1=C(C(=O)O)N2C(=O)[C@@H](NC(=O)Cc3csc(N)n3)[C@H]2SC1`, the Potency result was “inactive”.

Turning to `CCOC(=O)c1ccccc1O`, the Potency result is “inactive”.

For `CCCCC[C@H](O)/C=C/[C@@H]1[C@@H](C/C=C\CCCC(=O)O)[C@@H](O)C[C@H]1O`, the Potency entry is “inactive”.

As to `C[S+](CC[C@H](N)C(=O)O)C[C@H]1O[C@@H](n2cnc3c(N)ncnc32)[C@H](O)[C@@H]1O` (some centres not stated), the Potency entry is “inactive”.

As for `CN1[C@@H]2CC[C@H]1CC(OC(=O)C(CO)c1ccccc1)C2` (some centres not stated), the Potency result is “inactive”.

The next test is described as follows: P-glycoprotein substrates identified in KB-8-5-11 adenocarcinoma cell line, qHTS therapeutic library screen (AID 1346987). Further: nearly all actives have a fitted effect of over 65% in size. Further: potency means the concentration at half of the fitted maximal effect. The note with it: KB-8-5-11 (P-gp overexpressing) viability, CellTiter-Glo, 72 h; series mostly up to 44.5 µM. The method, boiled down: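 Compounds are pinned in dose-response onto KB-8-5-11 cells (500 cells/well, colchicine-free medium) and left 72 h at 37 degree C. CellTiter-Glo luminescence then yields AC50 values.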
For the compound `O=C1CC[C@@H](C(=O)N2CSC[C@H]2C(=O)O)N1` ([pGlu]-[Thz]-OH), the Potency entry was “inactive”.

Turning to `O=C(O)c1ccccc1Nc1cccc(C(F)(F)F)c1`, the Potency entry is “inactive”.

`CC(C(=O)O)c1ccc(C(=O)c2ccccc2)s1` (configuration not stated): the Potency entry is “inactive”.

`CCCCCCCCCCCCCCCCCC(=O)O`: the Potency entry was “inactive”.

`O=C(/C=C/c1ccccc1)NCCO`: the Potency entry was “inactive”.

Regarding `Nc1ccc(O)c(C(=O)O)c1`, the Potency result is “inactive”.

In the case of `CC(C(=O)O)c1ccc2c(c1)[nH]c1ccc(Cl)cc12` (configuration not stated), the Potency result was “inactive”.

In the case of `COc1cc2c3cc1Oc1cc(ccc1O)C[C@@H]1c4c(cc(OC)c(O)c4Oc4ccc(cc4)C[C@@H]3N(C)CC2)CC[N+]1(C)C`, the Potency entry was “inactive”.

On to `Cc1ccc(O)c(-n2nc3ccccc3n2)c1`, for which the Potency entry was “inactive”.

Turning to `CC(=O)O[C@H]1C[C@@]2(C)[C@@H](C[C@@H](O)[C@H]3[C@@]4(C)CC[C@@H](O)[C@@H](C)[C@@H]4CC[C@@]32C)/C1=C(\CCC=C(C)C)C(=O)O`, the Potency result is “inactive”.

Turning to `COC(=O)[C@H]1[C@H]2C[C@@H]3c4[nH]c5cc(OC)ccc5c4CCN3C[C@H]2C[C@@H](OC(=O)/C=C/c2cc(OC)c(OC)c(OC)c2)[C@@H]1OC`, the Potency result was “inactive”.

For the compound `C=C(Nc1ccc(OCC)cc1)Nc1ccc(OCC)cc1`, the Potency entry is “inactive”.

As for `CC1(C)S[C@@H]2[C@H](NC(=O)[C@H](NC(=O)N3CCN(S(C)(=O)=O)C3=O)c3ccccc3)C(=O)N2[C@H]1C(=O)O`, the Potency result was “inactive”.

Consider `N=c1ccn2c(n1)O[C@H]1[C@H](O)[C@@H](CO)O[C@H]12`, for which the Potency result was “inactive”.

For `O=C(O)[C@H](CC(=O)N1C[C@H]2CCCC[C@H]2C1)Cc1ccccc1`, the Potency result was “inactive”.

Regarding `COc1cccc2c1C(=O)c1c(O)c3c(c(O)c1C2=O)C[C@@](O)(C(=O)CO)C[C@@H]3O[C@H]1C[C@H](N)[C@H](O[C@@H]2CCCCO2)[C@H](C)O1`, the Potency result was “inactive”.

Take `Cc1nc2ccccc2n1Cc1ccc(Cl)cc1`: the Potency was 4.11 µM (active).

Take `O=C(O)COc1ccc(C(=O)c2cccs2)c(Cl)c1Cl`: the Potency result is “inactive”.

Consider `c1ccc2sc(SSc3nc4ccccc4s3)nc2c1`, for which the Potency entry was “inactive”.

As to `Nc1ccc(C(=O)O)c(O)c1`, the Potency result is “inactive”.

`Cc1ccc(C(=O)c2ccc(CC(=O)O)n2C)cc1`: the Potency entry is “inactive”.

With `O=C(OCc1ccccc1)c1ccccc1`, the Potency result is “inactive”.

Turning to `CCC1C(=O)OCC1Cc1cncn1C` (configuration not stated), the Potency entry is “inactive”.

As to `Nc1c(CC(=O)O)cccc1C(=O)c1ccc(Br)cc1`, the Potency entry is “inactive”.

Regarding `C=CCCCCCCCCC(=O)O`, the Potency result was “inactive”.

As to `CC(C(=O)O)c1ccc(C(=O)c2cccs2)cc1` (configuration not stated), the Potency entry is “inactive”.

As for `C#CC1(O)CC[C@H]2[C@@H]3CCC4=CCCC[C@@H]4[C@H]3CC[C@@]21C` (some centres not stated), the Potency result was “inactive”.

Consider `COc1cc(/C=C/C(=O)N2CCN(CC(=O)N3CCCC3)CC2)cc(OC)c1OC`, for which the Potency entry is “inactive”.

As for `C=CC(N)CCC(=O)O` (configuration not stated), the Potency entry was “inactive”.

Consider `Cc1c(Nc2ncccc2C(=O)O)cccc1C(F)(F)F`, for which the Potency entry is “inactive”.

As to `CN(C)CCn1nnnc1SCC1=C(C(=O)O)N2C(=O)[C@@H](NC(=O)Cc3csc(N)n3)[C@H]2SC1`, the Potency result was “inactive”.

As for `CCCCCC[C@@H](O)C/C=C\CCCCCCCC(=O)O`, the Potency entry was “inactive”.

Take `CO[C@H]1C[C@@H]2CC[C@@H](C)[C@@](O)(O2)C(=O)C(=O)N2CCCC[C@H]2C(=O)O[C@H]([C@H](C)C[C@@H]2CC[C@@H](O)[C@H](OC)C2)CC(=O)[C@H](C)C=C(C)[C@@H](O)[C@@H](OC)C(=O)[C@H](C)C[C@H](C)/C=C/C=CC=C1C`: the Potency entry was “inactive”.

For the compound `CC(=O)[C@]1(O)Cc2c(O)c3c(c(O)c2[C@@H](O[C@H]2C[C@H](N)[C@H](O)[C@H](C)O2)C1)C(=O)c1c(O)cccc1C3=O`, the Potency is 5.17 µM (active) and 4.11 µM (active).

`CCOC(=O)c1ccccc1O`: the Potency result was “inactive”.

As for `CCCCC[C@H](O)/C=C/[C@@H]1[C@@H](C/C=C\CCCC(=O)O)[C@@H](O)C[C@H]1O`, the Potency result is “inactive”.

Consider `C[S+](CC[C@H](N)C(=O)O)C[C@H]1O[C@@H](n2cnc3c(N)ncnc32)[C@H](O)[C@@H]1O` (some centres not stated), for which the Potency result was “inactive”.

Consider `CN1[C@@H]2CC[C@H]1CC(OC(=O)C(CO)c1ccccc1)C2` (some centres not stated), for which the Potency result is “inactive”.
